Several values for one entry are separate records, joined by “and”; a condition that tells them apart may be missing. Equal values may be shown once. Inconclusive results are not listed. Where a call stands in place of a potency, no number is given. Activity calls are given as the source filed them. Calls come from the whole dose curve; as a rule, active = well fitted inhibition curve with a large enough effect; inconclusive = small, poorly fitted or top-dose-only effect; inactive = flat fitted curve, though single readings scatter. Where a SMILES comes first, the peptide text is derived from it. [ ]: non-standard residue; d: D form. pGlu = O=C1CC[C@@H](C(=O)O)N1; Thz = O=C(O)[C@@H]1CSCN1
What was measured:
Experiment in all cases: qHTS profiling for inhibitors of Plasmodium falciparum proliferation (AID 504749); note: nearly all actives have a fitted effect of over 60% in size
Details in all cases: P. falciparum in erythrocytes, SYBR Green DNA, 72 h; series mostly up to 28.7 µM
[1] = system: P93_24
In short: (§1)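 SYBR Green fluorescence of parasite DNA, read after lysis and overnight dark incubation, measured growth over 72 h in erythrocyte culture at 0.3% parasitemia and 2.5% hematocrit. Data normalised to DMSO and 0.29 uM artemisinin, with plate-drift correction.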

[2] = system: P94_40
In short: as §1

[3] = system: PAD
In short: as §1

[4] = system: PC15
In short: as §1

[5] = system: PC26
In short: as §1

[6] = system: PC49
In short: as §1

[7] = system: SC27B
In short: as §1

[8] = system: TAB109
In short: as §1

[9] = system: TAB113
In short: as §1

[10] = system: TAB165
In short: as §1
Potency is the fitted concentration of half-maximal effect.

Structure (SMILES)	Potency [1]	Potency [2]	Potency [3]	Potency [4]	Potency [5]	Potency [6]	Potency [7]	Potency [8]	Potency [9]	Potency [10]
COc1cc2c3cc1Oc1cc(ccc1O)C[C@@H]1c4c(cc(OC)c(O)c4Oc4ccc(cc4)C[C@@H]3N(C)CC2)CC[N+]1(C)C	inactive	inactive	inactive	inactive	inactive	inactive	inactive	inactive	inactive	inactive
Cc1[nH]cnc1CN1CCc2c(c3ccccc3n2C)C1=O	inactive	inactive	inactive	inactive	inactive	inactive	inactive	inactive	inactive	inactive
CC1(C)C[C@@H]1C(=O)N/C(=C\CCCCSC[C@H](N)C(=O)O)C(=O)O	inactive	inactive	inactive	inactive	inactive	inactive	inactive	inactive	inactive	inactive
Cc1c(Nc2ncccc2C(=O)O)cccc1C(F)(F)F	inactive	inactive	inactive	inactive	inactive	inactive	inactive	inactive	inactive	inactive
Oc1c(Br)cc(Br)c2cccnc12	inactive	inactive	inactive	inactive	inactive	inactive	inactive	inactive		
CN1[C@@H]2CC[C@H]1CC(OC(=O)C(CO)c1ccccc1)C2 (stereo partly specified)	inactive	inactive	inactive	inactive	inactive	inactive	inactive	inactive	inactive	inactive
C#C[C@]1(O)CC[C@H]2[C@@H]3CCc4cc(O)ccc4[C@H]3CC[C@@]21C	inactive	inactive	inactive	inactive	inactive	inactive	inactive	inactive	inactive	inactive
O=C(/C=C/c1ccccc1)NCCO	inactive	inactive	inactive	inactive	inactive	inactive	inactive	inactive	inactive	inactive
Nc1c(CC(=O)O)cccc1C(=O)c1ccc(Br)cc1	inactive	inactive	inactive	inactive	inactive	inactive	inactive	inactive	inactive	inactive
COc1cc(CNC(=O)CCCC/C=C/C(C)C)ccc1O	inactive	inactive	inactive	inactive	inactive	inactive	inactive	inactive	inactive	inactive
Nc1ccc(C(=O)O)c(O)c1	inactive	inactive	inactive	inactive	inactive	inactive	inactive	inactive	inactive	inactive
Cc1ccccc1CNc1ncnc2c1ncn2C1OC(CO)C(O)C1O (stereo unspecified)	inactive	inactive	inactive	inactive	inactive	inactive	inactive	inactive	inactive	inactive
CCCOC(=O)c1ccc(O)cc1	inactive	inactive	inactive	inactive	inactive	inactive	inactive	inactive	inactive	inactive
CC(C(=O)O)c1ccc2c(c1)[nH]c1ccc(Cl)cc12 (stereo unspecified)	inactive	inactive	inactive	inactive	inactive	inactive	inactive	inactive	inactive	inactive
C=CC(N)CCC(=O)O (stereo unspecified)	inactive	inactive	inactive	inactive	inactive	inactive	inactive	inactive	inactive	inactive
CCCCCCCCCCCCCCCC(=O)OC(C)C	inactive	inactive	inactive	inactive	inactive	inactive	inactive	inactive	inactive	inactive
CCCCCC[C@@H](O)C/C=C\CCCCCCCC(=O)O	inactive	inactive	inactive	inactive	inactive	inactive	inactive	inactive	inactive	inactive
O=C(O)/C=C/C(O)c1ccc(Cl)cc1 (stereo unspecified)	inactive	inactive	inactive	inactive	inactive	inactive	inactive	inactive	inactive	inactive
[O-][n+]1ccccc1SSc1cccc[n+]1[O-]	1 µM (active)	0.794 µM (active)	0.891 µM (active)	2.24 µM (active)	1.51 µM (active)	1.41 µM (active)	0.891 µM (active)	0.891 µM (active)	0.891 µM (active)	0.891 µM (active)
O=C(OCc1ccccc1)c1ccccc1	inactive	inactive	inactive	inactive	inactive	inactive	inactive	inactive	inactive	inactive
C=CCN1C(=O)C(CC(C)C)NC1=S (stereo unspecified)	inactive	inactive	inactive	inactive	inactive	inactive	inactive	inactive	inactive	inactive
O=C(O)[C@H](O)[C@@H](O)[C@H](O)[C@H](O)CO	inactive	inactive	inactive	inactive	inactive	inactive	inactive	inactive	inactive	inactive
O=C1CC[C@@H](C(=O)N2CSC[C@H]2C(=O)O)N1 ([pGlu]-[Thz]-OH)	inactive	inactive	inactive	inactive	inactive	inactive	inactive	inactive	inactive	inactive

Structure (SMILES)	Potency [1]	Potency [2]	Potency [3]	Potency [4]	Potency [5]	Potency [6]	Potency [7]	Potency [8]	Potency [9]	Potency [10]
Cc1nc2ccccc2n1Cc1ccc(Cl)cc1	inactive	inactive	inactive	inactive	inactive	inactive	inactive	inactive	inactive	inactive
O=C(O)Cc1ccc(-c2ccccc2)cc1	inactive	inactive	inactive	inactive	inactive	inactive	inactive	inactive	inactive	inactive
C=CCCCCCCCCC(=O)O	inactive	inactive	inactive	inactive	inactive	inactive	inactive	inactive	inactive	inactive
O=C(O)[C@H](CC(=O)N1C[C@H]2CCCC[C@H]2C1)Cc1ccccc1	inactive	inactive	inactive	inactive	inactive	inactive	inactive	inactive	inactive	inactive
CC1(C)[C@@H](O)CC[C@]2(C)[C@H]3C(=O)C=C4[C@@H]5C[C@@](C)(C(=O)O)CC[C@]5(C)CC[C@@]4(C)[C@]3(C)CC[C@@H]12	inactive	inactive	inactive	inactive	inactive	inactive	inactive	inactive	inactive	inactive
O=C(O)c1ccccc1Nc1cccc(C(F)(F)F)c1	inactive	inactive	inactive	inactive	inactive	inactive	inactive	inactive	inactive	inactive
CCCCCCOc1ccccc1C(N)=O	inactive	inactive	inactive	inactive	inactive	inactive	inactive	inactive	inactive	inactive
CCC1C(=O)OCC1Cc1cncn1C (stereo unspecified)	inactive	inactive	inactive	inactive	inactive	inactive	inactive	inactive	inactive	inactive
CCOC(=O)c1ccccc1O	inactive	inactive	inactive	inactive	inactive	inactive	inactive	inactive	inactive	inactive
CC1(C)S[C@@H]2[C@H](NC(=O)[C@H](NC(=O)N3CCN(S(C)(=O)=O)C3=O)c3ccccc3)C(=O)N2[C@H]1C(=O)O	inactive	inactive	inactive	inactive	inactive	inactive	inactive	inactive	inactive	inactive
c1ccc2sc(SSc3nc4ccccc4s3)nc2c1	inactive	inactive	inactive	inactive	inactive	inactive	inactive	inactive	inactive	inactive
Cc1cc(O)c2ccccc2c1O	inactive	inactive	inactive	inactive		inactive	inactive	inactive	inactive	inactive
O=C(O)c1cc(O)c(O)c(O)c1		inactive	inactive	inactive	inactive	inactive	inactive	inactive		
NC(=O)C(c1ccccc1)(c1ccccc1)[C@@H]1CCN(CCc2ccc3c(c2)CCO3)C1			inactive							
CCCCCCCCCCCCCCCCCC(=O)O	inactive	inactive	inactive	inactive	inactive	inactive	inactive		inactive	inactive
CN1[C@@H](CC(=O)c2ccccc2)CCC[C@H]1C[C@H](O)c1ccccc1		11.2 µM (active)				7.08 µM (active)				14.1 µM (active)
N=c1ccn2c(n1)O[C@H]1[C@H](O)[C@@H](CO)O[C@H]12	inactive		inactive	inactive	inactive	inactive	inactive	inactive	inactive	inactive
Cc1ccc(C(=O)c2ccc(CC(=O)O)n2C)cc1	inactive	inactive	inactive	inactive	inactive	inactive	inactive	inactive	inactive	inactive
CCCSc1ccc2nc(NC(=O)OC)[nH]c2c1	inactive		inactive	inactive	inactive	inactive	inactive	inactive	inactive	inactive
COC(=O)C1=C(C)NC(C)=C(C(=O)OCC(C)C)C1c1ccccc1[N+](=O)[O-] (stereo unspecified)	10 µM (active)							8.91 µM (active)		10 µM (active)
C[S+](CC[C@H](N)C(=O)O)C[C@H]1O[C@@H](n2cnc3c(N)ncnc32)[C@H](O)[C@@H]1O (stereo partly specified)				inactive	inactive	inactive	inactive			
COc1ccc(-c2cc(=S)ss2)cc1				inactive	inactive	inactive		inactive		
CCOc1ccc2nc(S(N)(=O)=O)sc2c1			inactive		inactive	inactive	inactive	inactive	inactive	inactive

Structure (SMILES)	Potency [1]	Potency [2]	Potency [3]	Potency [4]	Potency [5]	Potency [6]	Potency [7]	Potency [8]	Potency [9]	Potency [10]
CC1OC1P(=O)(O)O (stereo unspecified)	inactive	inactive	inactive	inactive	inactive	inactive	inactive		inactive	inactive
COc1cc(/C=C/C(=O)CC(=O)/C=C/c2ccc(O)c(OC)c2)ccc1O					9.53 µM (active)	inactive				
CCCCCCCCCCCC(=O)[O][Sn]([CH2]CCC)([CH2]CCC)[O]C(=O)CCCCCCCCCCC	inactive	inactive	inactive	inactive		inactive	inactive	inactive	inactive	inactive
COc1ccc(/C=C/C(=O)Nc2ccccc2C(=O)O)cc1OC	inactive	inactive	inactive		inactive	inactive	inactive	inactive	inactive	inactive
Clc1ccccc1-c1nc(-c2ccncc2)no1		inactive			inactive	inactive	inactive		inactive	
CC(=O)[C@]1(O)Cc2c(O)c3c(c(O)c2[C@@H](O[C@H]2C[C@H](N)[C@H](O)[C@H](C)O2)C1)C(=O)c1c(O)cccc1C3=O	7.94 µM (active)	10 µM (active)	12.6 µM (active)	7.94 µM (active)		8.91 µM (active)	12.6 µM (active)	7.08 µM (active)	7.08 µM (active)	5.01 µM (active)
CC(N)C(=O)OC(C)(C)Cc1ccc(Cl)cc1 (stereo unspecified)			inactive							
COc1cc(/C=C/C(=O)N2CCN(CC(=O)N3CCCC3)CC2)cc(OC)c1OC		inactive		inactive		inactive	inactive	inactive	inactive	inactive
O=C(Nc1ccc(C(=O)O)c(O)c1)c1ccccc1		inactive	inactive	inactive	inactive	inactive	inactive	inactive	inactive	inactive
CCCCC[C@H](O)/C=C/[C@@H]1[C@@H](C/C=C\CCCC(=O)O)[C@@H](O)C[C@H]1O	inactive	inactive	inactive	inactive		inactive	inactive	inactive	inactive	inactive
Nc1ccc(O)c(C(=O)O)c1		inactive	inactive	inactive	inactive	inactive	inactive	inactive	inactive	inactive
CN1CCN(c2cc3c(nn2)Oc2ccccc2N3C)CC1	inactive	inactive	inactive	inactive	inactive	inactive	inactive	inactive	inactive	inactive
CN1[C@@H]2CC[C@H]1CC(OC(c1ccccc1)c1ccccc1)C2 (stereo partly specified)		10 µM (active)	11.2 µM (active)	10 µM (active)		3.55 µM (active) and 1.41 µM (active)	inactive			11.2 µM (active)
CN(C)c1ccc(C(=C2C=CC(=[N+](C)C)C=C2)c2ccccc2)cc1	10 µM (active)					inactive	inactive	12.6 µM (active)		5.01 µM (active)
c1ccc2sc(SN3CCOCC3)nc2c1		inactive		inactive	inactive	inactive	inactive		inactive	
CCCC(=O)OC[C@@H](OC(=O)CCC)[C@@H](OC(=O)CCC)[C@H](Cn1c2nc(=O)[nH]c(=O)c-2nc2cc(C)c(C)cc21)OC(=O)CCC				inactive	inactive	inactive				
O=C(CCN1CCN(CCO)CC1)N1c2ccccc2Sc2ccc(C(F)(F)F)cc21	12.6 µM (active)		inactive				inactive		inactive	
C=C(Nc1ccc(OCC)cc1)Nc1ccc(OCC)cc1	inactive	inactive	inactive	inactive	inactive	inactive	inactive	inactive	inactive	inactive
O=C(O)COc1ccc(C(=O)c2cccs2)c(Cl)c1Cl	inactive	inactive	inactive	inactive	inactive	inactive	inactive	inactive	inactive	inactive
Cc1ccc(O)c(-n2nc3ccccc3n2)c1	inactive	inactive	inactive	inactive	inactive	inactive	inactive	inactive	inactive	inactive
O=C1CN(/N=C/c2ccc(-c3ccc([N+](=O)[O-])cc3)o2)C(=O)N1		inactive	inactive	inactive			inactive	inactive	inactive	inactive
Nc1cc(-c2ccncc2)c[nH]c1=O	inactive	inactive	inactive	inactive		inactive	inactive	inactive	inactive	inactive
